PubChem BioAssay (Tox21)
Several values for one entry are separate records, joined by “and”; a condition that tells them apart may be missing. Equal entries are not always repeated. Results filed as inconclusive are left out. Activity calls are given as the source filed them. Unless noted, calls come from the whole dose curve; as a rule, active = well fitted curve in the direction sought with a large enough effect in the repeat runs; inconclusive = weak or mixed curves; inactive = no such curve, though single readings can be large; an effect the other way counts as inactive or inconclusive.

Experiments:
[1] = qHTS assay for small molecules that induce genotoxicity in human embryonic kidney cells expressing luciferase-tagged ATAD5 (AID 651632); note: nearly all actives have a fitted effect of over 15% in size
Outline: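 Cells were seeded at 2,000 per well, dosed with compound, and incubated 16 hr at 37C in 5% CO2. Luciferase activity was then quantified after a 30 min room-temperature incubation with Amplite.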

[2] = qHTS assay for small molecules that induce genotoxicity in human embryonic kidney cells expressing luciferase-tagged ATAD5 - cell viability (AID 651634; calls by dose curve; note: nearly all actives have a fitted effect of over 25% in size)
Outline: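 Cells (HEK293T, luciferase-tagged ATAD5) are seeded at 2,000 per well, dosed with compound or DMSO vehicle, and incubated 15.5 hr at 37C and 5% CO2. CellTiter-Fluor is added for 30 min before fluorescence is measured.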

[3] = qHTS assay for small molecule disruptors of the mitochondrial membrane potential - cell viability (AID 720634; calls by dose curve; note: nearly all actives have a fitted effect of over 20% in size; note: potency is the fitted concentration of half-maximal effect)
Outline: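 Cytotoxicity was measured by ATP quantitation in HepG2 wells that had first been treated with compound for 1 hr and stained with m-MPI dye; CellTiter-Glo incubation was 30 min at room temperature.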

[4] = qHTS assay for small molecule disruptors of the mitochondrial membrane potential (AID 720635); note: potency is the fitted concentration of half-maximal effect
Outline: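 Mitochondrial membrane potential tracked with Mito-MPS dye, red aggregates (ex 540/em 590 nm) against green monomers (ex 490/em 535 nm). Compound treatment 1 hr at 37C, dye 30 min in HepG2.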

[5] = qHTS assay to test for compound auto fluorescence at 590 nm (red) in HepG2 cells (AID 720674)
Outline: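 Red autofluorescence (Ex/Em 540/590 nm, Rose Bengal sodium equivalents) was measured in HepG2 cells, 2,000 per well in MEM plus 10% FBS, plated overnight at 37 C. Readings were taken 1 hr after adding 23 nL compound or DMSO, at 37 C and 5% CO2.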

[6] = qHTS assay to test for compound auto fluorescence at 535 nm (green) in HepG2 cells (AID 720675)
[7] = qHTS assay to test for compound auto fluorescence at 590 nm (red) in HEK293 cells (AID 720679)
Outline: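 We plated HEK293 cells in 10% dialyzed FBS medium, let them adhere for 4-5 hr, then added 23 nL compound. Overnight at 37C and 5% CO2 preceded fluorescence measurement at 540/590nm.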

[8] = qHTS assay for small molecule agonists of the p53 signaling pathway - cell viability (AID 651633; calls by dose curve; note: nearly all actives have a fitted effect of over 30% in size; note: potency is the fitted concentration of half-maximal effect)
Outline: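 Viability counter-read: CellTiter-Glo luminescence (30 min, room temperature) in the same p53RE-bla plates. These plates had been exposed to compounds for 16 h at 37 C.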

[9] = qHTS assay to test for compound auto fluorescence at 460 nm (blue) in HEK293 cells (AID 720678)
Outline: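 Triamterene serves as the blue fluorophore standard. Compound signal at 405/460 nm is read in HEK293 wells (2,000 cells, 10% dialyzed FBS) after overnight treatment at 37C.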

[10] = qHTS assay for small molecule agonists of the p53 signaling pathway (AID 651631; calls by dose curve; note: nearly all actives have a fitted effect of over 15% in size)
Outline: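 Read-out is beta-lactamase FRET fluorescence measured 2 h after substrate addition at room temperature, in HCT-116 cells with a p53 response element-driven reporter exposed to compounds for 16 h at 37 °C.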

Measured: Potency

Cc1cc(C)cc(C)c1
inactive: [1] | [2] | [3] | [4] | [5] | [6] | [7]

CCCCC(CC)COC(=O)Cl (stereo unspecified)
inactive: [1] | [8] | [2] | [5] | [6] | [7]

CCOCN(C(=O)CCl)c1c(C)cccc1CC
inactive: [1] | [8] | [2] | [3] | [5] | [6] | [9] | [7]

CC(C)(C)c1ccccc1O
inactive: [1] | [8] | [2] | [5] | [6] | [9] | [7]

CCCCCCCCC(=O)NCc1ccc(O)c(OC)c1
inactive: [1] | [8] | [3] | [5] | [6] | [9] | [7]

c1ccc(-c2cccc(-c3ccccc3)c2)cc1
inactive: [10] | [8] | [5] | [6] | [7]

Nc1c(Cl)cc([N+](=O)[O-])cc1Cl
active: [3] 24.3 µM | [4] 24.5 µM and 4.33 µM
inactive: [1] | [8] | [2] | [5] | [6] | [9] | [7]

CC(C)Oc1cc(-n2nc(C(C)(C)C)oc2=O)c(Cl)cc1Cl
inactive: [1] | [8] | [2] | [5] | [6] | [7]
active: [3] 12 µM and 54.5 µM | [4] 24 µM and 43.3 µM

CCC(C)(c1ccc(O)cc1)c1ccc(O)cc1
active: [4] 7.69 µM and 9.69 µM
inactive: [1] | [8] | [3] | [5] | [6] | [9] | [7]

CC(C)=CC1C(C(=O)OCc2coc(Cc3ccccc3)c2)C1(C)C (stereo unspecified)
active: [4] 48.6 µM and 61.1 µM
inactive: [1] | [8] | [2] | [5] | [6] | [7]

C=C(C)[C@H]1Cc2c(ccc3c2O[C@@H]2COc4cc(OC)c(OC)cc4[C@@H]2C3=O)O1
active: [3] 11.9 µM and 31 µM and 12.2 µM | [4] 15 µM and 31 µM and 4.86 µM
inactive: [1] | [5] | [6] | [7]

Oc1ccc(-c2ccccc2)cc1
active: [3] 53.8 µM and 48.6 µM | [4] 24 µM and 13.7 µM
inactive: [1] | [8] | [2] | [5] | [6] | [7]

CC(C)(c1cc(Cl)c(O)c(Cl)c1)c1cc(Cl)c(O)c(Cl)c1
active: [8] 61.1 µM | [4] 2.43 µM and 2.73 µM
inactive: [1] | [3] | [5] | [6] | [9] | [7]

CCCCCc1cc(O)cc(O)c1
inactive: [1] | [8] | [5] | [6] | [7]
active: [3] 61.1 µM | [4] 9.73 µM and 7.7 µM
